Data published in article PMC10812921, “Transcriptional Coactivator BOB1 (OBF1, OCA-B) Modulates the Specificity of DNA Recognition by the POU-Domain Factors OCT1 and OCT2 in a Monomeric Configuration”.

What was measured:
POU1 (OCT1 POU domain) = POU1 (OCT1 POU domain) (human, UniProt P14859 260-458); experiment: EMSA-SELEX-seq; no BOB1; 20 mM Tris-HCl pH 7.6, 140 mM NaCl, 10% glycerol, 0.5 mM EDTA, 0.05% Triton X-100, 0.1 mg/mL BSA, 0.1 mg/mL poly(dI-dC), 5 mM DTT, room temperature, 20 min; high values mean tight binding; conditions: protein: recombinant; dsDNA, one strand shown
Sequence of POU1 (OCT1 POU domain) (P14859 260-458): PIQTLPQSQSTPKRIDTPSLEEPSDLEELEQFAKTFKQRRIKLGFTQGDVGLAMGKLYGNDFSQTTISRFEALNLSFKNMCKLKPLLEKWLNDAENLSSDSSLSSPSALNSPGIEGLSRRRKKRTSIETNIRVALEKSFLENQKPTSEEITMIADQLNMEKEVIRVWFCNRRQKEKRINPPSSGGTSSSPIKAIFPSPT
Summary of the method: (§1)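 Binding preference is reported as the percentage of sequenced 8-mers that match a motif pattern. Tagged POU-domain proteins were made in E. coli BL21, purified under denaturing conditions and renatured. A 30 ng portion was combined with 300 ng of a PCR-amplified double-stranded random 35-nt library, with or without 28 ng coactivator protein, in 20 μL Tris–HCl pH 7.6 binding buffer for 20 min at RT. Complex bands were excised from native 6% PAGE, eluted and PCR-amplified over four rounds before Illumina sequencing.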

POU2 (OCT2 POU domain) = target: T1, POU2 (OCT2 POU domain) (human, UniProt P09086 175-386); experiment: as above; conditions: protein: recombinant; dsDNA, one strand shown
T1 sequence: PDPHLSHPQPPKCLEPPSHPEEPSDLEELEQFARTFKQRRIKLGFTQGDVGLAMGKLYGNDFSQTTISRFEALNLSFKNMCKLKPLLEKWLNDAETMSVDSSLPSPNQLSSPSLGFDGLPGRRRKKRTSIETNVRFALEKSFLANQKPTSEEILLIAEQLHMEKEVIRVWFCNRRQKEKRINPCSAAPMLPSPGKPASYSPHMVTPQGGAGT
Summary of the method: as §1

[1] = target: POU1 (OCT1 POU domain);BOB1 (OBF1, OCA-B) (human;human, UniProt P14859;Q16633 260-458;1-256, |); experiment: EMSA-SELEX-seq; with BOB1 (ternary complex band); 20 mM Tris-HCl pH 7.6, 140 mM NaCl, 10% glycerol, 0.5 mM EDTA, 0.05% Triton X-100, 0.1 mg/mL BSA, 0.1 mg/mL poly(dI-dC), 5 mM DTT, room temperature, 20 min; high values mean tight binding; conditions: protein: recombinant;recombinant; copies: 1;1; dsDNA, one strand shown
Summary of the method: as §1

[2] = target: T2, POU2 (OCT2 POU domain);BOB1 (OBF1, OCA-B) (human;human, UniProt P09086;Q16633 175-386;1-256, |); experiment: as above; conditions: protein: recombinant;recombinant; copies: 1;1; dsDNA, one strand shown
T2 sequence 1: T1 sequence
T2 sequence 2: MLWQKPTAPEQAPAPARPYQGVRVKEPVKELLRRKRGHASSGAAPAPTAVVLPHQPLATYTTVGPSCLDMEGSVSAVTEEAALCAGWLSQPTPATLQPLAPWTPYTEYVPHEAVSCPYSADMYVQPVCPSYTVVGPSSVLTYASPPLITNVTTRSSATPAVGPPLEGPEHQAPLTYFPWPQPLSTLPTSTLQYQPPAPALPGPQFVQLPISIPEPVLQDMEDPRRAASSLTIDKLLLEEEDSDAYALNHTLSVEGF
Summary of the method: as §1

Sequence | binding signal (POU1 (OCT1 POU domain)) | binding signal (POU2 (OCT2 POU domain)) | binding signal [1] | binding signal [2]
ATAAAAAT | 0.131 % of ANNNNAAN 8-mers | 0.125 % of ANNNNAAN 8-mers | 0.114 % of ANNNNAAN 8-mers | 0.09 % of ANNNNAAN 8-mers
ATGATAAC | 0.0339 % of ANNNNAAN 8-mers | 0.0489 % of ANNNNAAN 8-mers | 0.0332 % of ANNNNAAN 8-mers | 0.0479 % of ANNNNAAN 8-mers
AACAGAAT | 0.0645 % of ANNNNAAN 8-mers | 0.0679 % of ANNNNAAN 8-mers | 0.0507 % of ANNNNAAN 8-mers | 0.0594 % of ANNNNAAN 8-mers
ATTCAAAT | 1.58 % of ANNNNAAN 8-mers | 1.29 % of ANNNNAAN 8-mers | 1.57 % of ANNNNAAN 8-mers | 1.95 % of ANNNNAAN 8-mers
ATAGAAAA | 0.0767 % of ANNNNAAN 8-mers | 0.0771 % of ANNNNAAN 8-mers | 0.0695 % of ANNNNAAN 8-mers | 0.0619 % of ANNNNAAN 8-mers
AAAATAAT | 0.178 % of ANNNNAAN 8-mers | 0.212 % of ANNNNAAN 8-mers | 0.153 % of ANNNNAAN 8-mers | 0.155 % of ANNNNAAN 8-mers
ATATCAAT | 0.117 % of ANNNNAAN 8-mers | 0.139 % of ANNNNAAN 8-mers | 0.0804 % of ANNNNAAN 8-mers | 0.0776 % of ANNNNAAN 8-mers
AGCCGAAA | 0.0191 % of ANNNNAAN 8-mers | 0.0247 % of ANNNNAAN 8-mers | 0.0238 % of ANNNNAAN 8-mers | 0.0198 % of ANNNNAAN 8-mers
ACGATAAT | 0.0896 % of ANNNNAAN 8-mers | 0.123 % of ANNNNAAN 8-mers | 0.0535 % of ANNNNAAN 8-mers | 0.085 % of ANNNNAAN 8-mers
ATAGGAAG | 0.0576 % of ANNNNAAN 8-mers | 0.0696 % of ANNNNAAN 8-mers | 0.0585 % of ANNNNAAN 8-mers | 0.0561 % of ANNNNAAN 8-mers
ATAGCAAT | 0.0515 % of ANNNNAAN 8-mers | 0.0495 % of ANNNNAAN 8-mers | 0.0445 % of ANNNNAAN 8-mers | 0.0487 % of ANNNNAAN 8-mers
ATATGAAA | 0.159 % of ANNNNAAN 8-mers | 0.164 % of ANNNNAAN 8-mers | 0.226 % of ANNNNAAN 8-mers | 0.239 % of ANNNNAAN 8-mers
AAGCAAAC | 0.0606 % of ANNNNAAN 8-mers | 0.0386 % of ANNNNAAN 8-mers | 0.0878 % of ANNNNAAN 8-mers | 0.057 % of ANNNNAAN 8-mers
ATCCGAAT | 0.0542 % of ANNNNAAN 8-mers | 0.0748 % of ANNNNAAN 8-mers | 0.0496 % of ANNNNAAN 8-mers | 0.066 % of ANNNNAAN 8-mers
AGTGGAAC | 0.0267 % of ANNNNAAN 8-mers | 0.0207 % of ANNNNAAN 8-mers | 0.0281 % of ANNNNAAN 8-mers | 0.0314 % of ANNNNAAN 8-mers
AGGATAAG | 0.0496 % of ANNNNAAN 8-mers | 0.0558 % of ANNNNAAN 8-mers | 0.0523 % of ANNNNAAN 8-mers | 0.0479 % of ANNNNAAN 8-mers
AGGATAAT | 0.168 % of ANNNNAAN 8-mers | 0.209 % of ANNNNAAN 8-mers | 0.0952 % of ANNNNAAN 8-mers | 0.106 % of ANNNNAAN 8-mers
ATGTCAAC | 0.0214 % of ANNNNAAN 8-mers | 0.023 % of ANNNNAAN 8-mers | 0.0273 % of ANNNNAAN 8-mers | 0.0215 % of ANNNNAAN 8-mers
AATACAAT | 0.0797 % of ANNNNAAN 8-mers | 0.107 % of ANNNNAAN 8-mers | 0.0663 % of ANNNNAAN 8-mers | 0.0982 % of ANNNNAAN 8-mers
AAATCAAA | 0.133 % of ANNNNAAN 8-mers | 0.117 % of ANNNNAAN 8-mers | 0.194 % of ANNNNAAN 8-mers | 0.136 % of ANNNNAAN 8-mers
AGGCTAAT | 0.133 % of ANNNNAAN 8-mers | 0.197 % of ANNNNAAN 8-mers | 0.0675 % of ANNNNAAN 8-mers | 0.0908 % of ANNNNAAN 8-mers
ATCTCAAT | 0.0561 % of ANNNNAAN 8-mers | 0.0846 % of ANNNNAAN 8-mers | 0.0558 % of ANNNNAAN 8-mers | 0.0768 % of ANNNNAAN 8-mers
AGCAGAAA | 0.0374 % of ANNNNAAN 8-mers | 0.0339 % of ANNNNAAN 8-mers | 0.0336 % of ANNNNAAN 8-mers | 0.0281 % of ANNNNAAN 8-mers
AACAGAAG | 0.0244 % of ANNNNAAN 8-mers | 0.0339 % of ANNNNAAN 8-mers | 0.0273 % of ANNNNAAN 8-mers | 0.0297 % of ANNNNAAN 8-mers
AGAACAAA | 0.032 % of ANNNNAAN 8-mers | 0.0524 % of ANNNNAAN 8-mers | 0.032 % of ANNNNAAN 8-mers | 0.033 % of ANNNNAAN 8-mers
